Source: PubChem BioAssay (several laboratories)
Tat export inh: inhibitors of E. coli Tat protein transport | E. coli MC4100 TorA-mCherry Tat export, fluorescence | inhibition, % at 10 µM | hit rate 0.036% among 340,000 | AID 488895;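 active = mean replicate inhibition at least 50% and at least half of replicates individually reaching 50%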;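 also: exported cargo escapes ClpAP degradation while cytoplasmic cargo is degraded and loses fluorescence; 0% = median of neutral control wells and 100% = median of NaSCN control wells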
E coli growth-1: inhibitors of Escherichia coli growth | OD600 absorbance (no concentration beside the values) | AID 1053175 | hit rate 0.21% among 330,000 | OD600, 23 h; active compounds read low;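 active = OD600 absorbance below the run mean of sample wells minus 3.6 SD, in any replicate, cut at about 0.56 in these data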
E coli growth-2: reduces bacterial viability in AddAB counter-screen; E. coli V3065 growth, OD600 absorbance, 18 h; hit rate 0.27% among 330,000; inhibition, % at 11.9 µM; AID 449728;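 active = inhibition above the campaign's mean inhibition across all tested compounds plus 3 SD, cut at about 9.9% in these data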;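 also: uninfected addAB+ strain grown without phage in ampicillin broth; 0% = DMSO wells and 100% = ciprofloxacin 0.95 µg/ml wells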
phage Ecoli inh: E. coli growth loss with phage present | growth absorbance | inhibition, % at 11.9 µM | hit rate 0.26% among 360,000 | AID 651602; in the data active = inhibition above about 11%
AddAB inh: less growth of phage-infected E. coli with AddAB | E. coli expressing H. pylori AddAB, absorbance growth | inhibition, % at 11.9 µM | hit rate 0.29% among 330,000 | AID 435030; in the data active = inhibition above about 12%;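 also: 0% = vehicle wells of infected cells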
RecBCD conf: confirmation: growth loss of phage-infected RecBCD+ E. coli (RecBCD inhibitor screen); shares compounds with phage Ecoli inh; E. coli V66 + T4 2- phage, growth OD; inhibition, % at 11.9 µM; hit rate 45% among 890;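 active = mean inhibition over triplicates exceeding the hit threshold derived in the original primary screen, cut at about 11% in these data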
Ecoli viability: bacterial viability inhibition counter-screen for RecBCD | shares compounds with phage Ecoli inh | E. coli viability, absorbance (OD) growth | inhibition, % at 11.9 µM | hit rate 29% among 890 | AID 651983; in the data active = inhibition above about 20%;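 also: E. coli strain V66 grown with compound alone and no phage infection; 0% = bacteria with DMSO vehicle only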
AddAB counter: growth loss of phage-infected AddAB E. coli, RecBCD counter-screen; shares compounds with phage Ecoli inh; E. coli expressing H. pylori AddAB + T4 phage, OD growth; gene 2 mutant T4, recBCD-deleted host; inhibition, % at 11.9 µM; hit rate 45% among 890; AID 651984;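 active = mean inhibition above the solvent-only control wells' mean plus 3 SD, cut at about 22% in these data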;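 also: higher means less bacterial growth from phage killing when AddAB is blocked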
Numbers without * were called inactive. Only some compounds are listed: those with a hit (about 0.5% of all), similar ones and a draw of the others.

What do the screens show for `COc1cc2c(cc1OC)C(C(C#N)=NO)=NC(C)(C)C2`?
E coli growth-1: 0.69

Results for CCN(CC)c1ccc(C(=O)NNC(=O)CCl)cc1 ?
Tat export inh: 6; E coli growth-2: 2; phage Ecoli inh: 0; AddAB inh: -1

What do the screens show for `Cc1ccc(-c2cnc(NCc3cc4c(cc3[N+](=O)[O-])OCO4)n2C)cc1C`?
Tat export inh: -39; E coli growth-1: 0.56; E coli growth-2: 8; phage Ecoli inh: 11*; AddAB inh: 10; RecBCD conf: 7; Ecoli viability: 12; AddAB counter: 9

What do the screens show for `CCCCCCOc1ccc(C=c2sc(=C(C#N)C(=O)NCc3ccco3)n(-c3ccccc3)c2=O)cc1`?
E coli growth-1: 0.7

Results for CCc1ccc(NC(=O)NNC(=O)c2cc3ccccc3cc2O)cc1 ?
Tat export inh: -16; E coli growth-1: 0.7; E coli growth-2: 7; phage Ecoli inh: 7; AddAB inh: 5

What do the screens show for `N#CCCN(C(=O)CSc1nc2ccccc2c(=O)[nH]1)c1ccc(F)cc1`?
Tat export inh: 0; E coli growth-1: 0.67; E coli growth-2: -2; phage Ecoli inh: 12*; AddAB inh: 0; RecBCD conf: 1; Ecoli viability: 1; AddAB counter: 0

How did COC(=O)Cn1ccnc1[N+](=O)[O-] do in these assays?
phage Ecoli inh: 16*; RecBCD conf: 5; Ecoli viability: 5; AddAB counter: 90*

What do the screens show for `CCN1CSC(=S)N(Cc2ccccc2)C1`?
Tat export inh: -37; E coli growth-1: 0.54; E coli growth-2: -1; phage Ecoli inh: 0; AddAB inh: 1

How did CC(=NOC(=O)c1c(-c2ccccc2Cl)noc1C)c1cnccn1 do in these assays?
E coli growth-1: 0.74

What do the screens show for `Cc1ccc(C=NNc2ccc(F)cc2F)s1`?
E coli growth-1: 0.68

Results for COC(=O)C1=C(C(=O)OC)C2N(C)c3ccc(OC)cc3[C@@]23CC(C(=O)OC)N(C(=O)NC2CCCCC2)C3=N1 (stereo partly specified) ?
E coli growth-1: 0.72

What do the screens show for `Cn1cccc1CC(=O)NN=Cc1ccccc1`?
E coli growth-1: 0.71

Results for O=C(COc1ccc(C=NNS(=O)(=O)c2ccccc2)cc1)Nc1cccc(Cl)c1 ?
E coli growth-1: 0.68

What do the screens show for `CC(C)CNC(=S)NC(=O)c1csc([N+](=O)[O-])c1`?
Tat export inh: -15; E coli growth-1: 0.57; E coli growth-2: -1; phage Ecoli inh: 1; AddAB inh: 4

Results for COc1ccccc1NC(=S)NC(NC(=O)c1ccco1)C(Cl)(Cl)Cl (stereo unspecified) ?
Tat export inh: -23; E coli growth-1: 0.64; E coli growth-2: 8; phage Ecoli inh: 11*; AddAB inh: 11; RecBCD conf: 2; Ecoli viability: 4; AddAB counter: 7

What do the screens show for `Nc1nc(F)nc2c1ncn2[C@@H]1O[C@H](CO)[C@@H](O)[C@@H]1O`?
Tat export inh: -9; E coli growth-2: 3; phage Ecoli inh: 75*; AddAB inh: 8; RecBCD conf: 78*; Ecoli viability: 79*; AddAB counter: 78*

How did O=c1[nH]nnc2c1ncn2C1OC(CO)C(O)C1O (stereo unspecified) do in these assays?
phage Ecoli inh: 16*; RecBCD conf: 23*; Ecoli viability: 17; AddAB counter: 28*

How did CC(=O)c1cccc(NC(=O)CSc2ccc(-c3ccccn3)nn2)c1 do in these assays?
Tat export inh: 2; E coli growth-1: 0.61; E coli growth-2: 6; phage Ecoli inh: 11*; AddAB inh: 11; RecBCD conf: 4; Ecoli viability: 3; AddAB counter: 18

How did Oc1c(I)cc(Cl)c2cccnc12 do in these assays?
Tat export inh: -14; E coli growth-1: 0.12*; E coli growth-2: 44*; phage Ecoli inh: 32*; AddAB inh: 31*; RecBCD conf: 43*; Ecoli viability: 49*; AddAB counter: 40*

What do the screens show for `Cc1ccccc1Cn1c(CN2CCN(C(=O)c3ccco3)CC2)nc2c1c(=O)n(C)c(=O)n2C`?
Tat export inh: 3; E coli growth-1: 0.76; E coli growth-2: 1; phage Ecoli inh: 97*; AddAB inh: -2; RecBCD conf: -4; Ecoli viability: -4; AddAB counter: -2

Results for CC(=O)c1ccc(NC(=O)c2ccc([N+](=O)[O-])o2)cc1 ?
Tat export inh: 1; E coli growth-1: 0.47*; phage Ecoli inh: 17*; RecBCD conf: 11*; Ecoli viability: 14; AddAB counter: 66*

What do the screens show for `S=C(NN=C(c1ccccc1)c1ccccn1)N(Cc1ccccn1)Cc1ccccn1`?
Tat export inh: -8; phage Ecoli inh: 15*; RecBCD conf: 6; Ecoli viability: 8; AddAB counter: 9

How did Oc1ccc(CN2CCN(Cc3ccccc3)CC2)c2cccnc12 do in these assays?
Tat export inh: 7; E coli growth-1: 0.69; E coli growth-2: 3; phage Ecoli inh: 6; AddAB inh: 3

What do the screens show for `CCC(CC)c1nnc(NC(=O)CCN2C(=O)c3ccccc3C2=O)s1`?
Tat export inh: 3; E coli growth-1: 0.76; E coli growth-2: -1; phage Ecoli inh: 2; AddAB inh: 0

What do the screens show for `O=C(Nc1ccc2[nH]ncc2c1)c1ccc(F)cc1`?
Tat export inh: -2; E coli growth-1: 0.7; E coli growth-2: 0; phage Ecoli inh: 12*; AddAB inh: 4; RecBCD conf: -1; Ecoli viability: -2; AddAB counter: -2

What do the screens show for `OC(c1cccc(Cl)c1)c1ncc(-c2ccc3ccccc3c2)[nH]1` (stereo unspecified)?
phage Ecoli inh: 15*; RecBCD conf: 12*; Ecoli viability: 16; AddAB counter: 20

How did C=Cc1ccc(COC(=O)c2cn(CC)c3nc(C)ccc3c2=O)cc1 do in these assays?
Tat export inh: 2; E coli growth-1: 0.65; E coli growth-2: -1; phage Ecoli inh: 1; AddAB inh: 2

How did Cn1cc([N+](=O)[O-])c(C(=O)N/N=C/c2ccc([N+](=O)[O-])cc2)n1 do in these assays?
Tat export inh: -2; E coli growth-2: 1; phage Ecoli inh: 11*; AddAB inh: 6; RecBCD conf: -1; Ecoli viability: -1; AddAB counter: 0

What do the screens show for `CN(CCCCCC(=O)C=NO)Cc1ccccc1`?
E coli growth-1: 0.74

Results for Cc1ccc(C2C(=C(O)c3ccc(Cl)cc3)C(=O)C(=O)N2CC2CCCO2)o1 (stereo unspecified) ?
E coli growth-1: 0.71

What do the screens show for `CCOC(=O)c1csc(N)n1`?
Tat export inh: -15; E coli growth-1: 0.66; E coli growth-2: 0; phage Ecoli inh: 3; AddAB inh: 1

Results for COc1cccc(N=Nc2ccc3cccnc3c2O)c1 ?
Tat export inh: -5; E coli growth-1: 0.71; E coli growth-2: 15*; phage Ecoli inh: 14*; AddAB inh: 7; RecBCD conf: 6; Ecoli viability: 10; AddAB counter: 6
